This is a sample that favours compounds with a hit; in the whole collection about 1.8% have one here.
GSTO1 counter = counter-screen for RBBP9 inhibitors: inhibitors of human GSTO1 | P78417 | recombinant GSTO1, activity-based probe fluorescence polarization | inhibition, % at 5.96 µM | 300,000 compounds, 1.1% hits | AID 1974;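 active means inhibition above the campaign mean inhibition plus 3 SD, cut at about 35% in these data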
LYPLA2 counter = blocks human lysophospholipase 2, a PME1 counter-screen | O95372 | recombinant LYPLA2, FP-Rh probe fluorescence polarization | inhibition, % at 5.9 µM | 320,000 compounds, 0.38% hits;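 active means inhibition above the screen-wide mean plus 3 SD, limit set per campaign, cut at about 26% in these data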
PAD4 inh = PAD4 (human) enzyme inhibition | Q9UM07 | recombinant PAD4, RCA probe fluorescence polarization | inhibition, % at 6.36 µM | 330,000 compounds, 0.41% hits | AID 485272;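 active means percent inhibition above a cutoff equal to the mean of all tested compounds plus 3 SD, cut at about 15% in these data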
Target sequence (Q9UM07 whole entry, looked up): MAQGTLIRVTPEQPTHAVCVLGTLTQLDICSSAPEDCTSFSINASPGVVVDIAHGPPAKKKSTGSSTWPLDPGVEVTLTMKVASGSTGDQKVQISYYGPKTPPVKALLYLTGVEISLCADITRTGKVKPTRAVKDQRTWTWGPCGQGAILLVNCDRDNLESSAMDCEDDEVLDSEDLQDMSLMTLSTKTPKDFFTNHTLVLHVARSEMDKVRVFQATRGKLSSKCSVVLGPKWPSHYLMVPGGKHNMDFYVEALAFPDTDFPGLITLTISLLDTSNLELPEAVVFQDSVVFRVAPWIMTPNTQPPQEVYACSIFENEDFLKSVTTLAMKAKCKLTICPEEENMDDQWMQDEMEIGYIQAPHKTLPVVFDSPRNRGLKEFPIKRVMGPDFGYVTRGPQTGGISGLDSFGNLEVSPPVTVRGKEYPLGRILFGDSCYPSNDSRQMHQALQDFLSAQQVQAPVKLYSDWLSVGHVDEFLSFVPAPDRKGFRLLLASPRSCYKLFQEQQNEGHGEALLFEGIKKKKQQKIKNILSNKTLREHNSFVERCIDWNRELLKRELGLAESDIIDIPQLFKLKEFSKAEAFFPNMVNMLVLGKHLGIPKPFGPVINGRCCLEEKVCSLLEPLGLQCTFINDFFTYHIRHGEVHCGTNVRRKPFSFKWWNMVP
Fam108B inh = counter-screen for RBBP9 inhibitors: inhibitors of mouse Fam108B. 300,000 compounds, 0.33% hits. inhibition, % at 9.51 µM. recombinant Fam108B, FP-Rh probe fluorescence polarization;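 active means inhibition above the screen mean inhibition plus 3 SD, computed separately per campaign, cut at about 18% in these data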;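 further: inhibitors lower polarization as less probe binds the enzyme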
LYPLA1 inh = counter-screen for PME1 inhibitors: inhibitors of human LYPLA1. O75608. recombinant LYPLA1, FP-Rh probe fluorescence polarization. inhibition, % at 5.9 µM. 320,000 compounds, 0.16% hits. AID 2174;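 active means inhibition above the mean of all tested compounds plus 3 SD, set per campaign, cut at about 14% in these data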;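 further: inhibitors block serine hydrolase probe labeling of LYPLA1 so polarization falls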
PME-1 primary = blocks human protein phosphatase methylesterase 1 | recombinant PME-1, FP-Rh probe fluorescence polarization | Q9Y570 | inhibition, % at 5.9 µM | 320,000 compounds, 0.53% hits;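 active means inhibition above the campaign mean of all compounds plus 3 SD, cut at about 26% in these data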;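 further: competitive labeling of PME-1 active site by serine hydrolase directed probe; inhibitors block probe labeling so polarization falls and inhibition rises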
Hits are given with their value; - = inactive; . = not tested or not shown.

SMILES	GSTO1 counter	LYPLA2 counter	PAD4 inh	Fam108B inh	LYPLA1 inh	PME-1 primary
CC(=O)N1CCN(C(=O)C2CCN(S(=O)(=O)c3ccccc3C(F)(F)F)CC2)CC1	.	.	-	.	.	.
CCCCC1=CC2=CC(=O)C(C)(OC(=O)CC)C(=O)C2=CN1CC(C)C (stereo not drawn)	-	-	-	-	-	-
COc1ccc(C(=O)C(C)OC(=O)COc2ccccc2)cc1 (stereo not drawn)	.	.	-	.	.	.
COC(=O)c1ccc(-n2c(C)cc(C(=O)CCl)c2C)cc1	87.3	-	-	-	-	-
C[C@H]1COC2=C1C(=O)C(=O)c1c2ccc2c1CCCC2(C)C	68	48	-	-	-	-
CC(=O)OC1=C(O)C(=O)c2ccccc2C1=O	59	-	-	-	-	-
O=C1C=C(Nc2ccc(Cl)cc2)C(=O)N1c1ccc(Cl)cc1	-	-	-	-	-	-
Cn1c(=O)oc2cc(S(=O)(=O)N3CCC(C(=O)N4CCN(c5ccccc5)CC4)CC3)ccc21	-	-	-	-	-	-
O=C(C[n+]1ccccc1)N/N=C/c1ccc(Cl)cc1	.	-	-	.	-	-
COc1cc2c(cc1OC)CN(C(=O)c1ccc3[nH]c(C)c(C)c3c1)CC2	-	-	-	-	-	38.0
COc1cc(C(=S)N2CCN(c3ccccc3Cl)CC2)cc(O)c1O	37.0	-	-	-	-	-
O=C1c2ccccc2C(=O)N1CSc1nnnn1-c1ccccc1	37	-	-	-	-	-
COc1ccc(OC)c(N2C(=O)CC(Cc3ccc(C)cc3)C2=O)c1 (stereo not drawn)	-	-	-	-	-	31
O=C(O)COn1c(-c2ccccc2)nc2ccc(Cl)cc21	-	-	-	-	-	-
Cc1noc(C)c1CSc1nc2ccccc2nc1NS(=O)(=O)c1ccc(Cl)cc1	-	-	-	-	-	27
COc1cccc2cc(C(C)=O)c(=O)oc12	-	-	-	-	-	-
O=C(NC1C(=O)NNC1c1ccc(Cl)cc1)c1ccc(F)cc1 (stereo not drawn)	-	37.2	-	-	-	-
CCOC(=O)C(C)(C)N(Cc1cccc(C)c1)S(=O)(=O)c1ccc(Cl)c([N+](=O)[O-])c1	61.2	-	-	-	-	-
CC(=O)c1ccc2c(c1)C1C=CCC1C(c1ccncc1)N2 (stereo not drawn)	44	-	-	-	-	-
O=c1cc(/N=C/c2coc3c(ccc4ccccc43)c2=O)[nH]c(=S)[nH]1	42	-	-	-	-	-
CCn1cc(C(=O)N[C@H](C(=O)NCCO)C(C)C)c(=O)c2cc3c(cc21)OCO3	-	-	-	-	-	-
O=C1c2cc(F)ccc2-n2c1nc1ccccc1c2=O	35.3	-	-	-	-	-
O=c1oc2c(-c3ccc([N+](=O)[O-])cc3)cc(O)cc2s1	78.3	-	-	-	-	-
Cc1ccc2c(c1)C1C=CCC1C(C(=O)O)N2 (stereo not drawn)	54	-	-	46	-	-
Cc1nn(-c2ccccc2)c(Cl)c1CN(C(=O)CCl)c1cccc2ccccc12	89	-	-	-	-	-
SMILES	GSTO1 counter	LYPLA2 counter	PAD4 inh	Fam108B inh	LYPLA1 inh	PME-1 primary
CCCCCC#CCN1CCN(C23CC4CC(CC(C4)C2)C3)CC1	.	-	-	.	-	-
Cc1ccc(S(=O)(=O)N2CCOCC2)cc1NC(=O)COC(=O)CNC(=O)c1ccc(C(C)(C)C)cc1	35.4	-	-	-	-	-
O=C(O)CN1C(=O)C(=O)N(Cc2ccc(Cl)c(Cl)c2)C1=O	-	-	-	-	-	-
c1ccc(-c2oc3ncnc(NCCCn4ccnc4)c3c2-c2ccccc2)cc1	37.0	-	-	-	-	-
Cc1c(Cl)cccc1NC(=O)[C@@H](NC(=O)c1ccccc1Cl)C(C)C	-	-	-	-	-	-
CC1=CC(C)(C)Nc2ccc(OC(=O)CN3C(=O)c4cccc5cccc(c45)C3=O)cc21	37	-	-	-	-	-
C[C@]12CC[C@@H]3c4cc(O)c(O)cc4CC[C@H]3[C@@H]1CC[C@@H]2O	42	-	-	-	-	-
CN(C(=O)COC(=O)CNC(=O)c1ccc(C(C)(C)C)cc1)c1c(N)n(Cc2ccccc2)c(=O)[nH]c1=O	-	-	-	-	-	-
Oc1nc(Nc2ccccc2)sc1/C=C1\C=Nc2ccccc21	-	-	-	-	-	44
O=C1C(=O)c2c(C(=O)c3ccccc3)coc2-c2ccccc21	-	-	-	-	-	-
CN1CCN(S(=O)(=O)c2ccc(Sc3nnnn3-c3ccccc3)c([N+](=O)[O-])c2)CC1	-	-	-	-	-	-
CCC[C@@H](O)c1cc2cc(OC)c(OC)cc2c(=O)o1	.	-	-	.	-	-
Brc1cc2c(cc1C1Nc3ccccc3C3C=CCC31)OCO2 (stereo not drawn)	-	-	-	-	-	-
C1=CC2c3ccccc3NC(c3ccncc3)C2C1 (stereo not drawn)	47	-	-	-	-	-
O=C(CN1C(=O)c2cccnc2Oc2ccc(Cl)cc21)NCCC1=CCCCC1	-	-	-	-	-	-
Cc1cccc(C(=O)N/N=C/c2ccc[nH]2)c1	-	-	-	-	-	-
Cn1c(N/N=C/c2c[nH]c3ccccc23)nc2ccccc21	-	-	-	-	-	29.6
CCOC(=O)c1ccc(NC(=O)C(C)N2C(=O)c3ccccc3C2=O)cc1 (stereo not drawn)	-	-	-	-	-	-
O=C(Nc1cccnc1)c1ccc2c(c1)C(=O)N(Cc1cccnc1)C2=O	-	-	-	-	-	-
C=CCN1C=C2C(=O)C(C)(OC(=O)c3cccs3)C(=O)C=C2C=C1CCCC(=O)OC (stereo not drawn)	-	-	-	-	-	-
CC(C)Cc1nnc(NC(=O)CSc2nc(N)cc(=O)[nH]2)s1	47	-	-	-	-	-
O=c1oc2cc(O)ccc2s1	53	-	-	-	-	-
CCOC(=O)c1cnc(-n2nc(C)cc2C)[nH]c1=O	-	-	-	-	-	-
NS(=O)(=O)c1ccc(N/N=C/c2ccc(C(=O)O)cc2)c([N+](=O)[O-])c1	-	-	-	-	-	-
Oc1ccc2ccccc2c1/C=N/n1cnnc1	-	-	-	-	-	-
O=[N+]([O-])c1cc(F)c2cccnc2c1O	58.4	-	-	-	-	-
COc1ccc(CC2CC(=O)N(c3ccc(C)cc3)C2=O)cc1 (stereo not drawn)	-	-	-	-	-	-
Cc1ccc(S(=O)(=O)N2CCOCC2)cc1NC(=O)COC(=O)c1ccccc1OCc1c(C)noc1C	-	-	-	-	-	32.2
Cn1cnnc1Sc1ccc(C(=O)NCCC(c2ccccc2)c2ccccc2)cc1[N+](=O)[O-]	-	-	-	-	-	-

Bioassay records from PubChem.
